In PubChem BioAssay AID977607 (Broad Institute, 2014):
The whole screen tested about 1,500 compounds, of which about 460 (31%) were called active. Not shown: some 1% with an inconclusive outcome.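 Rule for the calls: active = curve reaches 40% activation over neutral controls at an AC40 no higher than the top valid tested concentration; inconclusive = no clear call, values can overlap the other calls; inactive = signal moving opposite to the expected increase, and the rest.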 The list is a sample of the results. Entries with a potency or affinity are not part of this list.

assay: GLuc-reported insulin release enhancers, glucose-stimulated beta cells – cell-based, INS-1E, Gaussia luciferase, luminescence, cherry-pick, set 2, dose response (AID 977607); conditions: INS-1E GLuc insulin secretion reporter, 2-3 h, stronger effect = higher value; at 35 µM, 100% = signal doubled over neutral wells unless noted;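 note: 0% = median of the plate neutral control wells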

Max activation, inactive:
CCOc1ccccc1CNC(c1ccccc1)c1ccccc1 -22.9% [at 11 µM, 100% = signal doubled over neutral wells]
O=C(Nc1ncn[nH]1)c1ccc(Cl)c(Cl)c1 -14.6% [at 0.135 µM, 100% = signal doubled over neutral wells]
COc1cc2ccc(C(C)=NNC(N)=S)cc2cc1OC -23.9% [at 0.135 µM, 100% = signal doubled over neutral wells]
C/C(=N\NC(=O)CO/N=C(\C)c1cccs1)c1ccc(N)cc1 -25.9%
CC(C)CCN1C(=O)CSCC1(C)C(=O)NC(C)C (centres undefined) -10.4%
Cc1cccn2cc(CNS(=O)(=O)c3ccc4ccccc4c3)nc12 34% [at 3.8 µM, 100% = signal doubled over neutral wells]
COCCn1c(=S)[nH]c2sc3c(c2c1=O)CCCC3 -29.9% [at 11 µM, 100% = signal doubled over neutral wells]
COc1cc(CN2CCC(n3nccc3NC(=O)C3CCOC3)CC2)ccc1F (centres undefined) -11.8%
COc1ccccc1-n1cnc2sc(C)c(C)c2c1=O 29.4% [at 11 µM, 100% = signal doubled over neutral wells]
COc1ccc(C2N(c3ccccc3)C(=O)C2(F)F)cc1OC (centres undefined) -13.7%
COc1ccc(C(=O)OCC(=O)NC(=O)NC2CCCC2)cc1OC -7.36% [at 0.005 µM, 100% = signal doubled over neutral wells]
COc1ccc(S(=O)(=O)NC2CCCCC2)cc1C 14.2% [at 3.8 µM, 100% = signal doubled over neutral wells]
CCSc1nnc2ccc(-c3ccc(C)cc3)nn12 18.5% [at 0.015 µM, 100% = signal doubled over neutral wells]
O=C(COc1ccccc1)Nc1ccccc1C(=O)NC1CC1 -11.7% [at 0.046 µM, 100% = signal doubled over neutral wells]
O=C(CC(c1ccccc1)c1ccco1)N1CCOCC1 (centres undefined) 18.9% [at 1.2 µM, 100% = signal doubled over neutral wells]
CC(=O)c1c(O)c2cccc3c2n(c1=O)CCC3 -22.5% [at 0.046 µM, 100% = signal doubled over neutral wells]
Cc1ccccc1S(=O)(=O)N1CC(=O)N2[C@@H](CO)[C@H](c3ccc(C#CCC4CCCC4)cc3)[C@@H]2C1 276% [at 35 µM]
CCC(=O)Nc1cc(C(C)(C)C)ccc1C(C)=O -23.6% [at 0.135 µM, 100% = signal doubled over neutral wells]
O=C(c1cccs1)N(Cc1ccccn1)Cc1ccco1 -16.4% [at 0.015 µM, 100% = signal doubled over neutral wells]
CN1CCN(c2ccc(CNC(=O)C3(C)Cc4c(-c5ccccc5)ccnc4O3)cc2)CC1 (centres undefined) -21.2% [at 0.005 µM, 100% = signal doubled over neutral wells]
CNC(=O)c1[nH]nc2c1CCc1cc(OC)ccc1-2 -16.9% [at 0.005 µM, 100% = signal doubled over neutral wells]
COc1ccc2c(c1)CCc1cc(C(=O)O)sc1-2 -25.3% [at 0.135 µM, 100% = signal doubled over neutral wells]
Cc1cc(C)nc(NC(N)=NCCc2c[nH]c3ccccc23)n1 -23.4% [at 0.046 µM, 100% = signal doubled over neutral wells]
COc1cc(C(F)(F)F)c(C(=O)NCc2cccc(Cl)c2)cn1 -11.8%
CCN(CC)CCCN=C1N[C@@H](c2ccccc2)C(C(=O)OC)=C(C)N1CC -23.5% [at 3.8 µM, 100% = signal doubled over neutral wells]
COC(=O)C1=C(C)N(Cc2ccc(C(F)(F)F)cc2)C(=NCC2CC2)NC1c1ccccc1 (centres undefined) -21% [at 3.8 µM, 100% = signal doubled over neutral wells]
CCCCN(Cc1nc2ccccc2c(=O)[nH]1)C(=O)c1nn(C)c(=O)c2ccccc12 -30.4% [at 0.0016 µM, 100% = signal doubled over neutral wells]
Clc1cc(NC2CCCCC2)ncn1 -22.5% [at 11 µM, 100% = signal doubled over neutral wells]
CC(C)c1cc(C(C)C)n2nc(N)nc2n1 24.3%
COCCOC(=O)C1=C(C)NC(=O)N(C(C)=O)C1c1ccc(Cl)cc1 (centres undefined) -26.3% [at 3.8 µM, 100% = signal doubled over neutral wells]
NC1=NC(=O)C(Cc2ccc(F)cc2)S1 (centres undefined) -13% [at 0.015 µM, 100% = signal doubled over neutral wells]
CCCNC(=O)C1(C)CCN(C(=O)c2cccc(C(F)(F)F)c2)C1 (centres undefined) -15.8% [at 0.135 µM, 100% = signal doubled over neutral wells]
O=C(c1ccccc1F)N1CCCC(N2CCN(Cc3ccc4c(c3)OCO4)CC2)C1 (centres undefined) -12.4% [at 0.0016 µM, 100% = signal doubled over neutral wells]
CCCCc1nnc2c(N(C)S(=O)(=O)c3ccccc3)nc3ccccc3n12 -17.8% [at 0.015 µM, 100% = signal doubled over neutral wells]
Cc1cccc(N2CCN(C(=O)c3cccn4c(=O)c5c(C)c(C)sc5nc34)CC2)c1C -13.3% [at 0.046 µM, 100% = signal doubled over neutral wells]
COC(=O)C1CCN(c2cc(Cl)nc(N)n2)CC1 30.9%
NC(=O)c1cc2cc(Cl)ccc2o/c1=N/NC(=O)c1cccs1 -12.9% [at 0.135 µM, 100% = signal doubled over neutral wells]
N#CCCN(Cc1ccccc1)C(=O)c1cccs1 -20.9% [at 11 µM, 100% = signal doubled over neutral wells]
CCOC(=O)c1cc(CC)sc1NC(=O)COC(=O)c1cnccn1 -18.2% [at 0.005 µM, 100% = signal doubled over neutral wells]
COc1cccc(CNC(=O)c2cccnc2Sc2ccccc2)c1 -18.8% [at 0.0016 µM, 100% = signal doubled over neutral wells]
CCOc1ncccc1C(=O)NCc1cccc(OC)c1 -19.1% [at 0.0016 µM, 100% = signal doubled over neutral wells]
CCOc1ccc(CCNC(=O)COC(=O)c2nccnc2N)cc1OCC 16.3% [at 0.42 µM, 100% = signal doubled over neutral wells]
C/C(Cl)=C\Cn1c(N2CCCC2)nc2c1c(=O)[nH]c(=O)n2C -16.5% [at 0.0016 µM, 100% = signal doubled over neutral wells]
COc1ccc(NC(=O)Cc2c(SC)c3ccccc3n2Cc2ccccc2)cc1 28.7% [at 1.2 µM, 100% = signal doubled over neutral wells]
CCCCC(=O)N(C)c1c(CC)nc2c(OCc3ccc(C(F)(F)F)cc3)cccn12 -15.2%
CCc1nc2c(OCc3ccccc3C(=O)OC)cccn2c1N(C)C(=O)c1ccncc1 -29.4%
C[C@@H]1CN([C@H](C)CO)C(=O)c2cc(C#CCc3ccccc3)cnc2O[C@H]1CN(C)C(=O)C1CCC1 25.2% [at 0.015 µM, 100% = signal doubled over neutral wells]
C[C@H]1CN([C@@H](C)CO)C(=O)c2ccccc2-c2ccccc2CO[C@@H]1CN(C)Cc1ccc(Cl)c(Cl)c1 -38.4% [at 3.8 µM, 100% = signal doubled over neutral wells]
C[C@@H]1CN([C@H](C)CO)C(=O)c2cc(C#CCN(C)C)cnc2O[C@H]1CN(C)S(=O)(=O)c1cn(C)cn1 31.4% [at 0.015 µM, 100% = signal doubled over neutral wells]
COCC(=O)N(C)C[C@H]1Oc2cc(Br)ccc2S(=O)(=O)N([C@H](C)CO)C[C@H]1C -5.77% [at 0.046 µM, 100% = signal doubled over neutral wells]
C[C@H](CO)N1C[C@H](C)[C@@H](CN(C)C(=O)CC2CC2)Oc2cc(C#CC(C)(C)O)ccc2S1(=O)=O 36.4% [at 0.046 µM, 100% = signal doubled over neutral wells]
C[C@H]1CN([C@@H](C)CO)C(=O)c2ccccc2-c2ccccc2CO[C@@H]1CN(C)Cc1cccc(C(F)(F)F)c1 -39% [at 11 µM, 100% = signal doubled over neutral wells]
C[C@@H]1CN([C@@H](C)CO)C(=O)c2cccc(NC(=O)Nc3ccc(C(F)(F)F)cc3)c2O[C@H]1CN(C)Cc1ccc(Cl)c(Cl)c1 -26.5% [at 11 µM, 100% = signal doubled over neutral wells]
C[C@@H]1CN([C@H](C)CO)S(=O)(=O)c2ccc(-c3ccc(C#N)cc3)cc2O[C@H]1CN(C)C 15.6% [at 0.046 µM, 100% = signal doubled over neutral wells]
